# Measurements published in PubChem BioAssay (NCATS).
# Inconclusive results are not listed. The source made the active and inactive calls. The call rests on the fitted dose curve; in most records, active means well fitted curve in the direction sought with a large enough effect in the signal ratio, with a control signal flat (not every such curve was filed as active); inconclusive means small, poorly fitted or top-dose-only effect, or effect the other way, or a change in a side signal; inactive means no such curve, though single readings can be large or run the other way; the % refers to the signal ratio.
# Biological target: Peroxisome proliferator-activated receptor gamma (Homo sapiens) (UniProt P37231)
# Experiment: qHTS assay for small molecule agonists of peroxisome proliferator-activated receptor gamma signaling (AID 588536)
# Settings: HEK293 PPARg-UAS-bla, beta-lactamase ratio, 16 h, percent of rosiglitazone response, DMSO as zero; series mostly up to 76.7 µM; activation: at the top concentration
# Description: NIH Chemical Genomics Center [NCGC] U.S. Environmental Protection Agency [EPA] National Institutes of Environmental Health Sciences [NIEHS] National Toxicology Program [NTP] NCGC Assay Overview The Peroxisome proliferator-activated receptors (PPARs) are lipid-activated transcription factors of the nuclear receptor superfamily with three distinct subtypes namely PPAR alpha, PPAR delta (also called PPAR beta) and PPAR gamma. All these subtypes heterodimerizes with Retinoid X receptor (RXR) and these heterodimers regulate transcription of various genes. PPAR-gamma (glitazone receptor) agonists have been used in the treatment of type 2 diabetes and dyslipidaemia. It is involved in the regulation of glucose and lipid metabolism. PPAR-gamma activates certain genes like Paraoxonase 1 which is responsible for hydrolyzing organophosphates. PPAR-gamma agonists may also be therapeutically important in the treatment of coronary artery disease, obesity and cancer and atherosclerosis.
# NCGC Assay Protocol Summary Using a beta-lactamase reporter-gene under control of Peroxisome Proliferator-Activated-gamma (PPAR-gamma) response element, a cell-based assay [GeneBLAzer PPAR-gamma-UAS-bla assay developed by Invitrogen] was used to measure PPAR-gamma ligands signaling. GeneBLAzer PPAR-gamma-UAS-bla-HEK293 cells were used with assay medium containing 1% charcoal/dextran treated FBS. The assay was performed in clear bottom black Greiner 1536-well plates. Rosiglitazone was used in the screen as the positive control. Library compounds were measured for their ability to stimulate the reporter gene activity. Compounds were screened in a titration series in 1536-well format. The fluorescence intensity (405 nm excitation, 460/530 nm emission) was measured using an EnVision plate reader. Data was normalized relative to Rosiglitazone control (2 uM, 100%), and DMSO only wells (basal, 0%). Concentration-response titration points for each compound were fitted to the Hill equation yielding concentrations of half-maximal stimulation (EC50) and maximal response (efficacy) values. qHTS protocol for PPAR-gamma beta-lactamase assay in agonist mode [Step] [Parameter] [Value] [Description] 1. Reagent; 6 uL; 3000 cells/well 2. Incubation; 37 C for 6 - 6.5 hrs 3. Compounds; 23 nL; 0.59 nM to 92 uM 4. Controls (Rosiglitazone); 23 nL, - One column with dose response, start 19 uM, 1:3 dilutions in duplicates - Final concentrations of 2 uM and 0.5 uM in two columns 5. Incubation; 37 C for 16 hrs 6. Detection reagent; 1 uL of CCF4-dye 7. Incubation; RT for 2 hrs 8. Detection; Fluorescence; Envision plate reader
# Chain of Peroxisome proliferator-activated receptor gamma (Homo sapiens) (P37231 whole entry, looked up): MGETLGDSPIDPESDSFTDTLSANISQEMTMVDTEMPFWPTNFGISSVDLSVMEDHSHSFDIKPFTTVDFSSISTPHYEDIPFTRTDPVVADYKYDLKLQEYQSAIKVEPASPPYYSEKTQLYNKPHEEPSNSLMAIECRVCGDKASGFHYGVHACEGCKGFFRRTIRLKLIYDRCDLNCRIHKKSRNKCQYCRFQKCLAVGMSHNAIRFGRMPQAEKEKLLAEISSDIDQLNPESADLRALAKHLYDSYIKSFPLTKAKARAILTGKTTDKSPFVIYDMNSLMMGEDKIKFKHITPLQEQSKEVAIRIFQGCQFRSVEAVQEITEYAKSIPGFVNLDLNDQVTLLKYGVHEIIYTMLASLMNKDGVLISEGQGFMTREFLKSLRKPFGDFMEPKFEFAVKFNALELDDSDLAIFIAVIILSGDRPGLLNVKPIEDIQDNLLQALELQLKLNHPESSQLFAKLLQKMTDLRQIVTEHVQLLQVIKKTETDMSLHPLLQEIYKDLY
SMILES,activation,outcome
NC(=O)c1ccccc1O,-1.18% (inactive),–
CCCCCCCCOc1ccc(C(=O)c2ccccc2)c(O)c1,-5.48% (inactive),–
CCCCCCCCCCCCCCCCO,-5.33% (inactive),–
CCCCCCCCCCCCCCCC(=O)O,0.874% (inactive),–
CCCCOC(=O)CC(CC(=O)OCCCC)(OC(C)=O)C(=O)OCCCC,-3.21% (inactive),–
CCCCC(CC)COC(=O)c1ccc(N(C)C)cc1 (configuration not stated),–,inactive
CCCN(CCC)S(=O)(=O)c1ccc(C(=O)O)cc1,–,inactive
CCOc1ccc(NC(C)=O)cc1,-2.02% (inactive),–
O=C(O)c1ccc(S(=O)(=O)N(Cl)Cl)cc1,2.18% (inactive),–
C/C=C/c1ccc(O)c(OC)c1,–,inactive
CC1(C)OC[C@@H]2O[C@@]3(C(=O)O)OC(C)(C)O[C@H]3[C@@H]2O1,-6.91% (inactive),–
C#C[C@]1(O)CC[C@H]2[C@@H]3CCC4=Cc5oncc5C[C@]4(C)[C@H]3CC[C@@]21C,-11.4% (inactive),–
CCCCCCCCCCCCCC(=O)OC(C)C,3.01% (inactive),–
CN(C)C(=O)Nc1ccc(Cl)c(Cl)c1,-0.387% (inactive),–
NCCNc1cccc2ccccc12,-7.47% (inactive),–
CCOc1ccccc1C(N)=O,3.53% (inactive),–
COc1ccc(C(=O)c2ccccc2)c(O)c1,–,inactive
